Data reported in PubChem BioAssay.
Several values for one entry are separate records, joined by “and”; a condition that tells them apart may be missing. Equal values may be shown once. Activity calls are given as the source filed them. Unless noted, the rule behind the calls is not given here.

Key:
[1] = liver-stage malaria parasite growth inhibition, primary screen, cell-based, HepG2, luciferase luminescence, HepG2 viability (AID 624349; in the data active = parasite load remaining mostly below about 12%, no sharp cut-off; inactive = mostly above about 10%;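 note: 100% = mean of DMSO negative control wells on the same plate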); settings: P. berghei liver stage in HepG2, luciferase luminescence, concentration not given here; parasite load remaining: stronger effect = lower value; viability: measured here: HepG2 viability without parasites
[2] = Cy5 fluorescence interference with SSB-bound oligo, artefact control for HCV NS3 helicase inhibitor project, biochemical, NIH Clinical Collection, E. coli SSB (AID 743268)
[3] = tested on: Hepatitis C virus NS3 helicase; test: HCV NS3 helicase inhibitors, primary screen, biochemical, fluorescence polarization, NIH Clinical Collection (AID 743270); settings: NS3 helicase binding to Cy5-dT15 DNA, stronger effect = higher value, concentration not given here
[4] = target: Single-stranded DNA-binding protein (Escherichia coli (strain K12)) (UniProt P0AGE0); test: E. coli SSB displacement from DNA, counter-screen for HCV NS3 helicase inhibitor project, biochemical, fluorescence polarization, NIH Clinical Collection (AID 743271; in the data active = inhibition above about 28%); settings: stronger effect = higher value, concentration not given here
[5] = fluorescence interference in NS3h assay format, artefact control for HCV NS3 helicase inhibitor project, biochemical, NIH Clinical Collection (AID 743272); settings: fluorescence interference counterscreen, stronger effect = lower value;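 note: HCV NS3 helicase with a Cy5 labelled single stranded DNA probe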
[6] = tested on: Neuropilin-2 / VEGF-C interaction (human); test: inhibitors of NRP2–VEGF-C binding, biochemical, microplate binding format, z-score (AID 743281); settings: microplate NRP2/VEGF-C binding assay; stronger effect = lower value
[7] = stimulators of nuclear beta-catenin in C2C12, primary screen, imaging, WNT3A-conditioned medium, mouse C2C12, NPC library (AID 1117326; in the data active = nuclear beta-catenin stimulation mostly above about 4.2%, no sharp cut-off; inactive = mostly below about 10%); settings: stronger effect = higher value
[8] = tested on: Hepatitis C virus NS3 helicase; test: HCV NS3 helicase inhibitors, primary screen, biochemical, fluorescence polarization, LOPAC1280 library (AID 687035; in the data active = inhibition above about 37%); settings: Purified HCV NS3 helicase, Cy5-dT15 ssDNA binding fluorescence polarization; stronger effect = higher value; concentration not given here
[9] = Cy5 fluorescence quenching or enhancement artefacts, artefact control for HCV NS3 helicase inhibitor project, biochemical, LOPAC1280 (AID 687037); settings: Cy5-DNA-NS3h complex fluorescence interference counterscreen

| Compound | parasite load remaining [1] | viability [1] | fluorescence ratio [2] | inhibition [3] | inhibition [4] | fluorescence ratio [5] | z-score [6] | nuclear beta-catenin stimulation ([7]; at 10 µM) | nuclear beta-catenin stimulation ([7]; stimulation, at 2 µM) | inhibition [8] | fluorescence ratio (interference) [9] |
| --- | --- | --- | --- | --- | --- | --- | --- | --- | --- | --- | --- |
| CCc1nn(CCCN2CCN(c3cccc(Cl)c3)CC2)c(=O)n1CCOc1ccccc1 | 9.1% (inactive) and 13.5% (inactive) | 58.6% and 64.5% | 0.98 (inactive) | -1.19% (inactive) | 3.75% (inactive) | 0.99 (inactive) | 0.854 (inactive) | -1% (inactive) | 3% | – | – |
| CC(N)C12CC3CC(CC(C3)C1)C2 (configuration not stated) | 59.2% (inactive) and 69.6% (inactive) and 54.8% (inactive) | 94.8% and 97.2% and 73% | 1.02 (inactive) | -2.27% (inactive) | 1.81% (inactive) | 1.03 (inactive) | – | 1.8% (inactive) | 0.3% | – | – |
| CCCN1CCCC[C@H]1C(=O)Nc1c(C)cccc1C | 68.8% (inactive) | 69.6% | 0.98 (inactive) | -5.46% (inactive) | -2.76% (inactive) | 0.92 (inactive) | 0.543 (inactive) | 0.3% (inactive) | -1.3% | – | – |
| COc1cc(C(=O)NC2CCCNC2)cc(OC)c1OC (configuration not stated) | 134% (inactive) | 80.6% | 1 (inactive) | 2.77% (inactive) | 2.98% (inactive) | 0.98 (inactive) | -0.315 (inactive) | 22.4% (inactive) | 2.8% | – | – |
| CCCOc1ccc(C(=O)OCCN(CC)CC)cc1N | 35.3% (inactive) and 89.5% (inactive) and 24.4% (inactive) | 102% and 98.4% and 98.5% | 0.101 (active) | -4.09% (inactive) | 0.29% (inactive) | 1.02 (inactive) | – | 1.3% (inactive) | 5.7% | – | – |
| Nc1[nH]c(=O)ncc1F | 85.3% (inactive) and 51.1% (inactive) and 109% (inactive) | 93.3% and 117% and 86.7% | 1.01 (inactive) | -6.73% (inactive) | -1.64% (inactive) | 0.97 (inactive) | -0.751 (inactive) | 0.9% (inactive) | 1.7% | – | – |
| CC(C)(C(=O)c1cccnc1)c1cccnc1 | 42.4% (inactive) and 90.8% (inactive) and 15.1% (inactive) | 102% and 94.8% and 117% | 1.03 (inactive) | 1.36% (inactive) | 1.05% (inactive) | 0.96 (inactive) | – | 4.8% (inactive) | 1.3% | – | – |
| Cc1[nH]c(=O)c(C#N)cc1-c1ccncc1 | 79.2% (inactive) and 78.4% (inactive) and 15.3% (inactive) | 69% and 68.9% and 65.5% | 1.05 (inactive) | -4.36% (inactive) | -3.18% (inactive) | 1.02 (inactive) | 0.188 (inactive) | 0.1% (inactive) | 0.4% | -3% (inactive) | 1 (inactive) |
| CCOc1cc(N)c(Cl)cc1C(=O)NCC1CN(Cc2ccc(F)cc2)CCO1 (configuration not stated) | 29.6% (inactive) | 70.5% | 0.99 (inactive) | 1.19% (inactive) | 4.52% (inactive) | 0.95 (inactive) | 0.948 (inactive) | 2.5% (inactive) | 1.9% | – | – |
| CN(C)CCCSc1ccccc1NC(=O)/C=C/c1ccccc1 | 53.7% (inactive) and 10.2% (inactive) | 56.6% and 65.5% | 0.99 (inactive) | 0.4% (inactive) | -2.41% (inactive) | 0.97 (inactive) | -0.209 (inactive) | 1.7% (inactive) | 1.1% | – | – |
| COc1ccc(C(=O)NCc2ccc(OCCN(C)C)cc2)cc1OC | 97.5% (inactive) and 24.6% (inactive) | 80.4% and 69% | 1.04 (inactive) | 1.19% (inactive) | 2.98% (inactive) | 1.05 (inactive) | -0.08 (inactive) | -0.3% (inactive) | 1% | – | – |
| O=C1c2cccc3c2[C@H](CCC3)CN1[C@@H]1CN2CCC1CC2 | 80.1% (inactive) | 69.6% | 0.94 (inactive) | -1.09% (inactive) | 9.84% (inactive) | 0.96 (inactive) | -0.136 (inactive) | 0.4% (inactive) | 1.5% | – | – |
| NCC1CCC(C(=O)Oc2ccc(CCC(=O)O)cc2)CC1 (configuration not stated) | 104% (inactive) | 78.2% | 1.02 (inactive) | -1.98% (inactive) | -3.18% (inactive) | 0.94 (inactive) | -0.934 (inactive) | 0.5% (inactive) | 1% | – | – |
| O=C(c1ccc(F)cc1)C1CCN(CCn2c(=S)[nH]c3ccccc3c2=O)CC1 | 28.9% (inactive) | 66.9% | 1.05 (inactive) | 10.7% (inactive) | 26.1% (inactive) | 1.06 (inactive) | 0.126 (inactive) | 2.2% (inactive) | -0.2% | – | – |
| Clc1ccc2c(c1)CCc1cccnc1C2=C1CCNCC1 | 48.1% (inactive) and 27.5% (inactive) and 15.2% (inactive) | 92% and 56.9% and 74% | 1 (inactive) | -2.84% (inactive) | -3.54% (inactive) | 1 (inactive) | 1.87 (inactive) | 0.3% (inactive) | -0.9% | – | – |
| COC(=O)CCc1ccc(OCC(O)CNC(C)C)cc1 (configuration not stated) | 82.9% (inactive) and 30.6% (inactive) | 72.2% and 73% | 1.05 (inactive) | -1.98% (inactive) | -5.49% (inactive) | 1.01 (inactive) | 0.0866 (inactive) | -2% (inactive) | 0.1% | – | – |
| CC(C)c1ccc2oc3nc(N)c(C(=O)O)cc3c(=O)c2c1 | 196% (inactive) | 67.7% | 1.01 (inactive) | 2.77% (inactive) | 6.06% (inactive) | 0.99 (inactive) | 0.737 (inactive) | 0.2% (inactive) | -1.6% | – | – |
| CNNCc1ccc(C(=O)NC(C)C)cc1 | 101% (inactive) and 80.5% (inactive) and 21.4% (inactive) | 76.9% and 70.8% and 66.5% | 1.04 (inactive) | 1.19% (inactive) | -0.1% (inactive) | 1.02 (inactive) | -0.83 (inactive) | -2% (inactive) | 1% | – | – |
| CC(=O)OCC(=O)NCCCOc1cccc(CN2CCCCC2)c1 | 165% (inactive) and 103% (inactive) and 34.4% (inactive) | 104% and 78.4% and 85% | 1.04 (inactive) | -0.4% (inactive) | -0.1% (inactive) | 1.02 (inactive) | -0.306 (inactive) | 1.8% (inactive) | 0.4% | – | – |
| CC(Cc1ccccc1)(NC(=O)CN)c1ccccc1 (configuration not stated) | 118% (inactive) | 74.8% | 1.07 (inactive) | 5.15% (inactive) | 6.83% (inactive) | 1.03 (inactive) | 1.57 (inactive) | 0.8% (inactive) | 0% | – | – |
| Cc1ccsc1C(=CCCN1CCC[C@@H](C(=O)O)C1)c1sccc1C | 111% (inactive) | 71.9% | 0.99 (inactive) | -2.77% (inactive) | 3.75% (inactive) | 0.96 (inactive) | 1.77 (inactive) | 1.8% (inactive) | 0.9% | – | – |
| COc1cc(-c2ccc(=O)[nH]n2)ccc1OC(F)F | 107% (inactive) and 103% (inactive) and 31.7% (inactive) | 78.6% and 72.5% | 0.99 (inactive) | -2.77% (inactive) | -0.87% (inactive) | 0.94 (inactive) | -0.623 (inactive) | 2% (inactive) | 0.9% | – | – |
| COc1cc2c(cc1OC)C(=O)C(CC1CCN(Cc3ccccc3)CC1)C2 (configuration not stated) | 49.6% (inactive) and 67.4% (inactive) | 93.5% and 63.1% | 1.07 (inactive) | 1.98% (inactive) | 1.44% (inactive) | 1.04 (inactive) | 0.0126 (inactive) | -1% (inactive) | -0.2% | – | – |
| O=c1c(-c2ccccc2)c1-c1ccccc1 | 7.97% (inactive) | 65.5% | 0.98 (inactive) | -0.4% (inactive) | 1.44% (inactive) | 0.79 (active) | -0.326 (inactive) | 40.6% (active) | 22.6% | – | – |
| CCC1=C(C)CN(C(=O)NCCc2ccc(S(=O)(=O)NC(=O)NC3CCC(C)CC3)cc2)C1=O (configuration not stated) | 156% (inactive) and 92.3% (inactive) and 45.4% (inactive) | 98.1% and 72.7% and 68.5% | 0.97 (inactive) | -1.09% (inactive) | 0.39% (inactive) | 0.96 (inactive) | 1.17 (inactive) | 1% (inactive) | -1.7% | – | – |
| Cc1c(O)cccc1C(=O)N[C@@H](CSc1ccccc1)[C@H](O)CN1C[C@H]2CCCC[C@H]2C[C@H]1C(=O)NC(C)(C)C | 23.1% (inactive) and 3.4% (inactive) | 69.9% and 65.5% | 0.95 (inactive) | -4.36% (inactive) | 2.98% (inactive) | 0.94 (inactive) | 0.175 (inactive) | 2.3% (inactive) | -1.9% | – | – |
| COCc1c(C(C)C)nc(C(C)C)c(/C=C/[C@@H](O)C[C@@H](O)CC(=O)O)c1-c1ccc(F)cc1 | 149% (inactive) and 309% (inactive) | 53.2% and 109% | 1.03 (inactive) | -4.36% (inactive) | -2.41% (inactive) | 0.99 (inactive) | -0.18 (inactive) | 18.8% (active) | 44.8% | – | – |
